Experimental data taken from PubChem BioAssay (NCI).
“And” between values parts separate entries of the source, which are not always exact repeats. Equal values may be shown once. About 83,000 compounds went through this panel and 20% of them were active in at least one assay; those are over-represented in the sample as a whole.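 Assay: single dose, 48 h. Readout: percent growth (0 = no net growth; negative = cell death). Active: <10.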 The source made the active and inactive calls.

What was measured:
Assay in all cases: NCI-60 one-dose screen, 48 h (100 = growth as untreated, 0 = no growth, -100 = all killed)
Settings in all cases: 10 µM unless noted
SK-MEL-2 melanoma = tested on: SK-MEL-2 melanoma
EKVX NSCLC = tested on: EKVX NSCLC
SN12C renal = tested on: SN12C renal
UO-31 renal = tested on: UO-31 renal
TK-10 renal = tested on: TK-10 renal
ACHN renal = tested on: ACHN renal
CAKI-1 renal = tested on: CAKI-1 renal
A498 renal = tested on: A498 renal
CCRF-CEM leukemia = tested on: CCRF-CEM leukemia
MOLT-4 leukemia = tested on: MOLT-4 leukemia
SR leukemia = tested on: SR leukemia
RPMI-8226 leukemia = tested on: RPMI-8226 leukemia
OVCAR-8 ovarian = tested on: OVCAR-8 ovarian
OVCAR-4 ovarian = tested on: OVCAR-4 ovarian
SK-OV-3 ovarian = tested on: SK-OV-3 ovarian
IGROV1 ovarian = tested on: IGROV1 ovarian
OVCAR-3 ovarian = tested on: OVCAR-3 ovarian
HS 578T breast = tested on: HS 578T breast
NCI/ADR-RES ovarian = tested on: NCI/ADR-RES ovarian
OVCAR-5 ovarian = tested on: OVCAR-5 ovarian

SMILES | growth (SK-MEL-2 melanoma) | growth (EKVX NSCLC) | growth (SN12C renal) | growth (UO-31 renal) | growth (TK-10 renal) | growth (ACHN renal) | growth (CAKI-1 renal) | growth (A498 renal) | growth (CCRF-CEM leukemia) | growth (MOLT-4 leukemia) | growth (SR leukemia) | growth (RPMI-8226 leukemia) | growth (OVCAR-8 ovarian) | growth (OVCAR-4 ovarian) | growth (SK-OV-3 ovarian) | growth (IGROV1 ovarian) | growth (OVCAR-3 ovarian) | growth (HS 578T breast) | growth (NCI/ADR-RES ovarian) | growth (OVCAR-5 ovarian)
CCN(CC)CCOc1ccc2c(c1)C(=O)c1cc(OCCN(CC)CC)ccc1-2 | 114% (inactive) and 95.4% (inactive) | 90.5% (inactive) and 59% (inactive) | 73.2% (inactive) and 61.6% (inactive) | 59.6% (inactive) and 4.32% (active) | 75.8% (inactive) and 78.1% (inactive) | 46.7% (inactive) | 85.7% (inactive) | 73.9% (inactive) and 90.8% (inactive) | 55.1% (inactive) | 50.5% (inactive) and -16.2% (active) | 93% (inactive) | 67.1% (inactive) and 7.54% (active) | 46.5% (inactive) and 59.3% (inactive) | 60.7% (inactive) and 40.7% (inactive) | 90% (inactive) and 87.6% (inactive) | 78.3% (inactive) | 96.1% (inactive) and 70.5% (inactive) | 97.8% (inactive) and 91.7% (inactive) | 69.7% (inactive) and 70.8% (inactive) | 
CC1=C(/C=C/C(C)=C/C=C/C(C)=C/C(=O)Nc2ccc(O)cc2)C(C)(C)CCC1 | 78.6% (inactive) | 64.7% (inactive) | 39.2% (inactive) | -4.99% (active) | 103% (inactive) | 52.2% (inactive) | 47% (inactive) | 71.4% (inactive) | 19.5% (inactive) | 7.55% (active) | -4.85% (active) |  | 65.9% (inactive) | 44.3% (inactive) | 69.3% (inactive) | -0.235% (active) | 27.8% (inactive) |  | 39.1% (inactive) | 89.9% (inactive)
CC(=O)C(/C=N/C(N)=O)=C(/C)O | 119% (inactive) | 108% (inactive) | 105% (inactive) | 91.1% (inactive) | 105% (inactive) | 99.8% (inactive) | 97.9% (inactive) | 92.7% (inactive) | 97.4% (inactive) | 111% (inactive) | 96.9% (inactive) | 112% (inactive) | 104% (inactive) | 114% (inactive) |  | 114% (inactive) | 121% (inactive) | 108% (inactive) | 99.4% (inactive) | 109% (inactive)
O=C(Nc1ccc(Cl)cc1)c1cc2ccccc2cc1O | 36.9% (inactive) and 7.35% (active) | 15.3% (inactive) and 14.6% (inactive) | 8.95% (active) and -2.39% (active) | 10.9% (inactive) and 4.71% (active) | 53.3% (inactive) and 8.41% (active) | 30.3% (inactive) and 31.2% (inactive) | 34.5% (inactive) and -23.4% (active) | -5.52% (active) | 17.8% (inactive) | 4.27% (active) and -8.37% (active) | 15.8% (inactive) and -13.9% (active) | -10.7% (active) and -29% (active) | 26.1% (inactive) and -5.89% (active) | 34.5% (inactive) and 20.9% (inactive) | 18.9% (inactive) | 23.3% (inactive) and 21.8% (inactive) | 14.4% (inactive) and 5.62% (active) | 15.8% (inactive) and 4.92% (active) | 12.5% (inactive) and 6.49% (active) | 
CC(C)Oc1ccc2cc(-c3nn(CC4CCNCC4)c4ncnc(N)c34)ccc2c1 | 100% (inactive) | 97.4% (inactive) and 26.2% (inactive) | 79.7% (inactive) | 71.6% (inactive) and 36.9% (inactive) | 82.2% (inactive) and 14.6% (inactive) | 88.1% (inactive) and 14.1% (inactive) | 106% (inactive) and 31% (inactive) | 75% (inactive) and 16.7% (inactive) | 60.6% (inactive) and -23% (active) | 29% (inactive) and -23.8% (active) | 18.3% (inactive) and -42.2% (active) | 46.6% (inactive) and -53.2% (active) | 90.8% (inactive) and 38.9% (inactive) | 100% (inactive) and 30.9% (inactive) | 75.8% (inactive) and 13.3% (inactive) | 92.1% (inactive) and 42.4% (inactive) | 92.2% (inactive) and 33.9% (inactive) | 75.7% (inactive) and -8.78% (active) | 94.7% (inactive) and 64.2% (inactive) | 
COc1ccccc1/C=N\N=C(N/N=C/c1ccccc1OC)N/N=C/c1ccccc1OC | 47.5% (inactive) and 31.8% (inactive) | 74.4% (inactive) and 48.3% (inactive) | 77.2% (inactive) and 28.4% (inactive) | 50.4% (inactive) and -10.3% (active) | 110% (inactive) and 57.7% (inactive) | 63.8% (inactive) and 40.6% (inactive) | 43.6% (inactive) and 33.7% (inactive) | 100% (inactive) and 72.2% (inactive) | 39.9% (inactive) and 23.4% (inactive) | 31.1% (inactive) and 8.9% (active) | 19.9% (inactive) and 19.6% (inactive) | 26.7% (inactive) and -8.79% (active) | 69% (inactive) and 23.3% (inactive) | 29.2% (inactive) |  | 87.7% (inactive) and 26.3% (inactive) | -6.91% (active) and 19.3% (inactive) |  | 45.4% (inactive) and 19.1% (inactive) | 94.6% (inactive) and 52.1% (inactive)
CN(C)CCC(=O)c1ccc(Cl)cc1 | 115% (inactive) and 118% (inactive) | 115% (inactive) and 124% (inactive) | 97.9% (inactive) and 102% (inactive) | 87.3% (inactive) and 95.4% (inactive) | 105% (inactive) and 119% (inactive) | 114% (inactive) and 105% (inactive) | 102% (inactive) and 106% (inactive) | 121% (inactive) and 114% (inactive) | 93.2% (inactive) and 73.9% (inactive) | 94.7% (inactive) and 93.5% (inactive) | 110% (inactive) | 75.4% (inactive) and 58% (inactive) | 110% (inactive) and 105% (inactive) | 105% (inactive) and 118% (inactive) |  |  | 115% (inactive) and 113% (inactive) | 112% (inactive) | 114% (inactive) and 104% (inactive) | 117% (inactive) and 113% (inactive)
CCN1CCN(CCNc2nccc(-c3c(-c4cccc(O)c4)nc4sccn34)n2)S1(=O)=O | 11.2% (inactive) and 27.5% (inactive) | 110% (inactive) and 111% (inactive) | 75.8% (inactive) and 66.7% (inactive) | 67.9% (inactive) and 58.3% (inactive) | 92.8% (inactive) | 47.5% (inactive) and 33.5% (inactive) | 44.2% (inactive) and 34% (inactive) |  | 67.4% (inactive) and 62.1% (inactive) | 89.7% (inactive) and 81.7% (inactive) | 59.4% (inactive) and 36.2% (inactive) | 69.3% (inactive) and 102% (inactive) | 90% (inactive) and 68.3% (inactive) | 106% (inactive) and 77.7% (inactive) | 38.4% (inactive) and 39.1% (inactive) | 54% (inactive) and 57.5% (inactive) | 92.9% (inactive) and 86.7% (inactive) | 78% (inactive) | 102% (inactive) and 103% (inactive) | 87.2% (inactive) and 95.5% (inactive)
CC(=O)c1ccc2c(c1)N(CCCN1CCN(CCO)CC1)c1ccccc1S2 | 2.74% (active) and -42% (active) | 83.9% (inactive) and 60.6% (inactive) | 99% (inactive) and 53.6% (inactive) | 56.9% (inactive) and 2.41% (active) | 86.4% (inactive) and 27.5% (inactive) | 95.5% (inactive) and 30.7% (inactive) | 77.3% (inactive) and 15.7% (inactive) | 85.1% (inactive) and 28.6% (inactive) |  | 60.4% (inactive) and 4.26% (active) | -30.2% (active) | 77.6% (inactive) and 10.7% (inactive) | 82.5% (inactive) and 72.9% (inactive) | 101% (inactive) and 49.8% (inactive) | 152% (inactive) and 50.5% (inactive) |  | 103% (inactive) and 40.7% (inactive) |  | 95.6% (inactive) and 45.8% (inactive) | 93% (inactive) and 51.6% (inactive)
